Compound activity (PubChem BioAssay)
ELG1 genotox: inducers of genotoxicity in HEK293T ELG1-luciferase cells; HEK293T ELG1-luciferase reporter, luminescence, 16 h; Potency, µM (highest dose often 46 µM), for the others: at the highest dose activity change, positive = activation, actives largely listed as activators; 330,000 tested, 1.3% active; AID 504466; also: % of control where 0% means no effect; nearly all actives have a fitted effect of over 60% in size
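Luminescence read-out: rising ELG1-luciferase signal, reflecting elevated ELG1 protein under genetic stress, flags genotoxic compounds. Cells were treated for 16 hr at 37 °C before ONE-Glo detection.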
Rab9 prom act: Rab9 promoter activation; Potency, µM (doses to about 9.22 µM), without a hit: top-dose activation, negative = inhibition, usual class: activators; 320,000 tested, 2.8% active; AID 485297; Huh7 Rab9 promoter-luciferase reporter, luminescence, 24 h; also: % of control where 0% means no effect; nearly all actives have a fitted effect of over 60% in size
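Rab9 promoter-driven luciferase in stably transfected Huh7 cells; 1500 cells/well rested 2 h, exposed to compound in DMSO for 24 h at 37 °C, 5% CO2. Luminescence read 10 min after adding luciferase reagent at ambient temperature.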
SMN2 splice enh: increases expression of the SMN2 splice variant. Potency, µM (titrated, usually from 46.1 µM), for inactives: at the top dose activity change, positive = activation, hits mostly activators. HEK293 SMN2-luciferase splicing reporter, luminescence, 30-36 h. AID 1458. 210,000 tested, 2.8% active; also: % of control where 0% means no effect; nearly all actives have a fitted effect of over 55% in size
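HEK293 cells carry an SMN2 […]–luciferase reporter in which exon 7 inclusion puts luciferase in frame. Cells were plated 10-12 h before compound addition, then incubated 30-36 h at 37C. ONE-Glo luminescence was read; sodium butyrate at 4.5 mM final served as control.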
FLuc counter: firefly luciferase modulation, counter-screen for miR-21 project | 360,000 tested, 6.9% active | Potency, µM (series often up to 57.5 µM), for inactives: top-dose activity change, negative = inhibition, most hits filed as inhibitors | purified FLuc, Km substrates, luminescence inhibition | P08659;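 also: plate controls were vehicle for no effect and reference inhibitor for full effect; nearly all actives have a fitted effect of over 55% in size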
Target sequence (P08659 whole entry, looked up): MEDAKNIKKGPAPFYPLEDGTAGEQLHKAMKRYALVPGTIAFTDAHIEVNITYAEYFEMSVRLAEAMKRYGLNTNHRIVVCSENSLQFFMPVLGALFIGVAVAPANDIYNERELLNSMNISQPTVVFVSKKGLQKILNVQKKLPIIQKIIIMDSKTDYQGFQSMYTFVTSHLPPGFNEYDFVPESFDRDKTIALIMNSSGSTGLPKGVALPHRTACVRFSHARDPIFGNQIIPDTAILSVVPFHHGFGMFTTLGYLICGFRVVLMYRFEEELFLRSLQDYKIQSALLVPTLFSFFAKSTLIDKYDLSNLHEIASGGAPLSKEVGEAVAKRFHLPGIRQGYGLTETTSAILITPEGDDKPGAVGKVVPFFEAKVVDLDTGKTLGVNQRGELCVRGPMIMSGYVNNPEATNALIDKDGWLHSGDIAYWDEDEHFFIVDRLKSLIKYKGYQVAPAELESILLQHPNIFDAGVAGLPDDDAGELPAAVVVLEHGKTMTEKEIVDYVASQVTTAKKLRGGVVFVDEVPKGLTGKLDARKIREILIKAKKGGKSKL
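Biochemical qHTS of compounds, final roughly 60 µM downward over six points, against 10 nM purified firefly luciferase using Km concentrations of substrates (10 uM D-luciferin, 10 uM ATP) in Tris acetate pH 7.5 buffer; luminescence output.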
NPC1 promoter act: activates the NPC1 promoter. Huh7 NPC1 promoter luciferase reporter, 24 h. Potency, µM (highest dose often 9.22 µM), for the others: at the highest dose activation, most hits filed as activators. 320,000 tested, 2.4% active. AID 485313; also: % of control where 0% means no effect; nearly all actives have a fitted effect of over 60% in size
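Quantitative HTS used a cell-based reporter: Huh7 cells stably bearing the NPC1 promoter upstream of luciferase were treated with compounds for 24 h, and promoter activation was read as luminescence.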
Numbers without * were called inactive. An excerpt weighted towards active compounds, which were near 7.5% of everything screened. Calls follow the shape of the dose curve; as a rule, active = well fitted curve in the direction sought with a large enough effect; inconclusive = small, poorly fitted or top-dose-only effect, or another doubt; inactive = no such curve, though single readings can be large; an effect the other way counts as inactive or inconclusive. Potency is read from the fitted curve at half-maximal effect.

Screening O=C(NCCOc1ccccc1)c1cncc(Br)c1 returned ELG1 genotox 16.4µM*, Rab9 prom act inconclusive, SMN2 splice enh 5.3%, FLuc counter inconclusive and NPC1 promoter act inconclusive.
`O=C(Nc1cccc(-c2nn[nH]n2)c1)c1cccs1` gave ELG1 genotox -3.0%, Rab9 prom act inconclusive, FLuc counter inconclusive and NPC1 promoter act 2.82µM*.
For CC(C)c1ccc2oc(-c3cc(NC(=O)c4cccnc4)ccc3Cl)nc2c1 the results were SMN2 splice enh 15.3% and FLuc counter 10.7µM*.
`CCC(=O)NC1=C(Cl)C(=O)C(NC(=O)CC)=C(Cl)C1=O` gave ELG1 genotox 0.8%, Rab9 prom act -3.7%, FLuc counter 5.36µM* and NPC1 promoter act 2.9%.
`CN(C)/C=N/C(=S)Nc1ccc(Cl)c(Cl)c1` gave ELG1 genotox inconclusive, Rab9 prom act 24.4%, SMN2 splice enh 13.1%, FLuc counter 16.9µM* and NPC1 promoter act 17.9%.
Screening CC(C)(C)n1ncc2c(=O)n(CC(=O)OCc3ccccc3)cnc21 returned ELG1 genotox inconclusive, Rab9 prom act 1.41µM*, SMN2 splice enh 3.7%, FLuc counter 0.0849µM* and NPC1 promoter act inconclusive.
`O=C(Nc1ccccc1O)c1cc2cc(Br)ccc2oc1=O` gave ELG1 genotox inconclusive, Rab9 prom act inconclusive, FLuc counter inconclusive and NPC1 promoter act 3.55µM*.
O=C(N/N=C/c1ccc(Br)cc1)c1cc[n+]([O-])cc1 was read as ELG1 genotox 0.9%, Rab9 prom act -1.6%, FLuc counter inconclusive and NPC1 promoter act 1.9%.
Screening CC(c1ccccc1)c1nnc(NC(=O)c2ccc3c(c2)OCO3)s1 (centres undefined) returned ELG1 genotox 3.4%, Rab9 prom act -1.1%, FLuc counter -13.7% and NPC1 promoter act -3.8%.
COc1ccc(OC)c(NC(=O)CSc2nc3ccccc3c(=O)n2CCNC(C)=O)c1 was read as ELG1 genotox -0.4%, Rab9 prom act -2.4%, SMN2 splice enh -4.5%, FLuc counter -0.8% and NPC1 promoter act -2.3%.
For O=C(Nc1nccs1)c1ccc2ccccc2n1 the results were ELG1 genotox inconclusive, Rab9 prom act inconclusive, FLuc counter 3.38µM* and NPC1 promoter act 3.98µM*.
`COc1ccc(Cl)cc1NC(=O)Nc1cc(C)on1` gave ELG1 genotox 1.3µM*, Rab9 prom act 0.501µM*, FLuc counter 6.01µM* and NPC1 promoter act 1.41µM*.
For O=C(Nc1sc2c(c1C(=O)O)CCC2)c1ccco1 the results were ELG1 genotox inconclusive, Rab9 prom act 21.9%, SMN2 splice enh inconclusive, FLuc counter inconclusive and NPC1 promoter act 16.9%.
For O=C(Nc1nc2cc3c(cc2s1)OCCO3)c1ccc(N2C(=O)CCC2=O)cc1 the results were ELG1 genotox 4.8%, Rab9 prom act 11.5%, FLuc counter inconclusive and NPC1 promoter act inconclusive.
CN1CCSc2ccc(C(=O)NCc3cccc(F)c3)cc21 was read as ELG1 genotox 3.9%, Rab9 prom act 3.8%, FLuc counter -8.2% and NPC1 promoter act -2.3%.
`COC(=O)c1c(NC(=O)c2ccc(C)o2)sc2c1CCCCC2` gave ELG1 genotox 10.3µM*, Rab9 prom act 3.55µM*, SMN2 splice enh 14.1µM*, FLuc counter 12µM* and NPC1 promoter act 3.55µM*.
CC(=O)c1cc2c(cc1NC(=O)Cn1nc(C)c(C)c(C#N)c1=O)OCO2 was read as ELG1 genotox -2.6%, Rab9 prom act -4.7%, FLuc counter 7.4% and NPC1 promoter act 1.1%.
Screening Cc1cccc(NC(=O)CCCNC(=O)c2ccc(Cl)cc2)n1 returned ELG1 genotox -2.3%, Rab9 prom act 1.4%, FLuc counter 2.3% and NPC1 promoter act -2.2%.
`Cc1ccc(-c2nnc(Nc3ccc(O)cc3)c3ccccc23)cc1S(=O)(=O)NC(C)(C)CO` gave SMN2 splice enh 3.3% and FLuc counter 19µM*.
Cc1ccc(O)c(N=CC2=C(O)c3ccccc3C2=O)c1 was read as ELG1 genotox inconclusive, Rab9 prom act inconclusive, SMN2 splice enh 25.1%, FLuc counter 6.75µM* and NPC1 promoter act inconclusive.
Cc1c(OCC(=O)Nc2cccnc2)ccc2c3c(c(=O)oc12)CCC3 was read as ELG1 genotox 12.8%, Rab9 prom act 28.0%, FLuc counter 19µM* and NPC1 promoter act 29.9%.
For Cc1nc(Nc2nc3ccccc3o2)nc2c1CCC2 the results were ELG1 genotox inconclusive, Rab9 prom act inconclusive, SMN2 splice enh 2µM*, FLuc counter 1.69µM* and NPC1 promoter act inconclusive.
COc1cc2ccccc2cc1C(=O)NC(=S)Nc1cccc(C(=O)O)c1 was read as ELG1 genotox 17.4%, Rab9 prom act 2.24µM*, SMN2 splice enh 19.5%, FLuc counter 13.5µM* and NPC1 promoter act inconclusive.
`COc1cc2c(C(=O)Nc3ccc(C)cc3Br)cn(C)c(=O)c2cc1OC` gave SMN2 splice enh 10.5% and FLuc counter -2.4%.
`Cc1ccc(C(=O)NC(=S)NCC(=O)c2ccccc2)cc1` gave ELG1 genotox 4.8%, Rab9 prom act 24.7%, SMN2 splice enh 25.1%, FLuc counter inconclusive and NPC1 promoter act 14.0%.
For COCCNC(=O)/C(C#N)=C/c1ccc(SC)cc1 the results were ELG1 genotox inconclusive, Rab9 prom act -1.5%, SMN2 splice enh 1.5%, FLuc counter 19µM* and NPC1 promoter act -4.6%.
For Cc1ccc(C(=O)NC(=S)NCC2CCCO2)cc1[N+](=O)[O-] (centres undefined) the results were ELG1 genotox 0.3%, Rab9 prom act 10.3%, SMN2 splice enh 15.9%, FLuc counter 0.4% and NPC1 promoter act 0.4%.
COc1ccc(-c2nsc(NC(=O)c3oc4ccc(Cl)cc4c3C)n2)cc1 was read as SMN2 splice enh 3.9% and FLuc counter -15.8%.
`COc1ccc(/C=N\NC(=O)C2CCCC2)cc1Br` gave ELG1 genotox 0.6%, Rab9 prom act -1.5%, FLuc counter 5.5% and NPC1 promoter act -3.0%.
`Cc1cc(C)c(S(=O)(=O)N(C)CC(=O)NCc2cccnc2)c(C)c1` gave ELG1 genotox -0.7%, Rab9 prom act 6.7%, FLuc counter -0.4% and NPC1 promoter act -3.5%.
CCCCNC(=S)N/N=C/C1=CCC2CC1C2(C)C (centres undefined) was read as ELG1 genotox -6.7%, Rab9 prom act -3.5%, SMN2 splice enh -8.7%, FLuc counter -12.5% and NPC1 promoter act -0.1%.
Screening O=C(COc1ccccc1)Nc1nc2cc3c(cc2s1)OCCO3 returned ELG1 genotox inconclusive, Rab9 prom act 5.4%, FLuc counter -16.6% and NPC1 promoter act -0.2%.
